Compounds without any hit were thinned out: in the full panel of roughly 83,000, 20% have a hit.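 The test compound was applied at a single concentration to cells in 96-well plates for 48 hours, and percent growth was recorded.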 Active and inactive are the calls of the source. Rule for the calls: active = growth percent below 10; inactive = the rest.
What was measured:
Assay in all cases: NCI-60 one-dose screen, 48 h (100 = growth as untreated, 0 = no growth, -100 = all killed)
Details in all cases: 10 µM unless noted
HCT-15 colon = test system: HCT-15 colon
HT29 colon = test system: HT29 colon
SNB-75 CNS = test system: SNB-75 CNS
SNB-19 CNS = test system: SNB-19 CNS
U251 CNS = test system: U251 CNS
PC-3 prostate = test system: PC-3 prostate
SK-MEL-5 melanoma = test system: SK-MEL-5 melanoma
UACC-62 melanoma = test system: UACC-62 melanoma
LOX IMVI melanoma = test system: LOX IMVI melanoma
SK-MEL-28 melanoma = test system: SK-MEL-28 melanoma

Measured: growth

COc1cc(OC)c(C(=O)/C=C/c2cccc(OC(C)=O)c2)cc1CC=C(C)C
inactive: HCT-15 colon 55% | HT29 colon 84.2% | SNB-75 CNS 77.5% | SNB-19 CNS 101% | U251 CNS 44.6% | PC-3 prostate 36% | SK-MEL-5 melanoma 64.2% | UACC-62 melanoma 47.3% | LOX IMVI melanoma 48.3% | SK-MEL-28 melanoma 67.8%

CCCCCCCCCCCCNC(=O)N[C@H](C(=O)N[C@H]1/C=C/OCCNC(=O)/C=C/[C@H](C(C)C)NC1=O)C(C)C
inactive: HCT-15 colon 117% | HT29 colon 34.9% | SNB-75 CNS 46.5% | SNB-19 CNS 47.1% | U251 CNS 43.2% | PC-3 prostate 51.1% | SK-MEL-5 melanoma 46.1% | UACC-62 melanoma 55.4% | LOX IMVI melanoma 55.7% | SK-MEL-28 melanoma 46.3%

COc1ccc2nc(C)cc(Sc3nc4ccccc4s3)c2c1
inactive: HCT-15 colon 29.2% | HT29 colon 26.2% | SNB-75 CNS 46.4% | SNB-19 CNS 62% | U251 CNS 39.6% | PC-3 prostate 52.9% | SK-MEL-5 melanoma 35.2% | UACC-62 melanoma 47.3% | LOX IMVI melanoma 29.4% | SK-MEL-28 melanoma 62.7%

CC(C)(CCc1ccccn1)C(=O)CCCc1ccccn1
inactive: HCT-15 colon 108% | HT29 colon 97% | SNB-75 CNS 102% | SNB-19 CNS 94% | U251 CNS 100% | PC-3 prostate 89% | SK-MEL-5 melanoma 104% | UACC-62 melanoma 89.8% | LOX IMVI melanoma 94.2% | SK-MEL-28 melanoma 115%

CCOC(OCC)c1cnc2nc(NC(C)=O)[nH]c(=O)c2n1
inactive: HCT-15 colon 98.7% | HT29 colon 90.6% | SNB-75 CNS 91.5% | SNB-19 CNS 99.4% | U251 CNS 104% | PC-3 prostate 106% | SK-MEL-5 melanoma 104% | UACC-62 melanoma 102% | LOX IMVI melanoma 100% | SK-MEL-28 melanoma 105%

CC1CCCN(CCCCOc2ccc(-c3ccc(C#N)cc3)cc2)C1 (stereo not given)
inactive: HCT-15 colon 56.4% | HT29 colon 14.6% | SNB-75 CNS 90.3% | SNB-19 CNS 95.3% | U251 CNS 71.7% | PC-3 prostate 75.4% | SK-MEL-5 melanoma 46.2% | UACC-62 melanoma 89.8% | LOX IMVI melanoma 83.9% | SK-MEL-28 melanoma 100%

CCCCOc1nc2ccc(C)cc2cc1/C=C/C(=O)/C=C(O)/C=C/c1cc2cc(C)ccc2nc1OCCCC
inactive: HCT-15 colon 110% | HT29 colon 101% | SNB-75 CNS 92.7% | SNB-19 CNS 96.2% | U251 CNS 88.3% | PC-3 prostate 99% | SK-MEL-5 melanoma 105% | UACC-62 melanoma 87.6% | LOX IMVI melanoma 91.6% | SK-MEL-28 melanoma 107%

COc1ccc(C(=O)OC2C(OC3C(O)COC(O[C@H]4C[C@H]5[C@@H]6CC=C7C[C@@H](O)CC[C@]7(C)[C@H]6CC[C@]5(C)[C@H]4[C@H](C)C(=O)CCC(C)C)C3OC(C)=O)OCC(O)C2O)cc1 (stereo not given in full)
active: HCT-15 colon -51.5% | HT29 colon 0.168% | SNB-75 CNS -9.67% | SNB-19 CNS -22.8% | U251 CNS -42.8% | PC-3 prostate -32.6% | SK-MEL-5 melanoma -77.1% | UACC-62 melanoma -49.9% | LOX IMVI melanoma -49.8% | SK-MEL-28 melanoma -54.6%

CC1=C(/C=C/C(C)=C/C=C(C(=O)O)\C(C)=C\C(=O)O)C(C)(C)CCC1
inactive: HCT-15 colon 105% | HT29 colon 96.8% | SNB-75 CNS 87.5% | SNB-19 CNS 97.8% | U251 CNS 94.6% | PC-3 prostate 91.3% | SK-MEL-5 melanoma 111% | UACC-62 melanoma 96.9% | LOX IMVI melanoma 94.9% | SK-MEL-28 melanoma 114%

COc1cc(C2CC(c3ccc(Cl)cc3)=NN2C=O)ccc1Oc1ccnc2cc(Cl)ccc12 (stereo not given)
active: SNB-75 CNS 7.19%
inactive: HCT-15 colon 85.7% | HT29 colon 58% | SNB-19 CNS 72.6% | U251 CNS 72.5% | PC-3 prostate 66.8% | SK-MEL-5 melanoma 51% | UACC-62 melanoma 74.6% | LOX IMVI melanoma 74.2% | SK-MEL-28 melanoma 74.4%

CSc1nc(N)c2[nH]c(-c3cc4ccccc4[nH]c3=O)nc2n1
inactive: HCT-15 colon 64.8% | HT29 colon 94.2% | SNB-75 CNS 113% | SNB-19 CNS 109% | U251 CNS 84.7% | PC-3 prostate 78.7% | SK-MEL-5 melanoma 100% | UACC-62 melanoma 83.4% | LOX IMVI melanoma 69.9% | SK-MEL-28 melanoma 116%

CCC1N=C(N)N=C(N)N1c1ccc(Cl)cc1 (stereo not given)
inactive: HCT-15 colon 105% | HT29 colon 72.1% | SNB-75 CNS 91.7% | SNB-19 CNS 106% | U251 CNS 58.8% | PC-3 prostate 62.6% | SK-MEL-5 melanoma 49.5% | UACC-62 melanoma 100% | LOX IMVI melanoma 68.6% | SK-MEL-28 melanoma 101%

O=C(NCCN1CCCC1)n1cc(-c2ccncc2)c(-c2cc(O)cc(Cl)c2)n1
inactive: HCT-15 colon 88.6% | HT29 colon 90.1% | SNB-75 CNS 110% | SNB-19 CNS 98.5% | U251 CNS 82.9% | PC-3 prostate 103% | SK-MEL-5 melanoma 62.9% | UACC-62 melanoma 34.6% | LOX IMVI melanoma 79.7% | SK-MEL-28 melanoma 36.7%

Cn1c(=O)c2c(nc(N/N=C/c3ccccc3Cl)n2C)n(C)c1=O
inactive: HCT-15 colon 105% | HT29 colon 93.6% | SNB-75 CNS 93.6% | SNB-19 CNS 108% | U251 CNS 101% | PC-3 prostate 99.3% | SK-MEL-5 melanoma 109% | UACC-62 melanoma 104% | LOX IMVI melanoma 98.2% | SK-MEL-28 melanoma 122%

Cc1ccc2c(C)c3c(ccc4ccccc43)c[n+]2c1
inactive: HCT-15 colon 95.8% | HT29 colon 88.1% | SNB-75 CNS 65% | SNB-19 CNS 24% | U251 CNS 24.5% | PC-3 prostate 52.9% | UACC-62 melanoma 74.2% | LOX IMVI melanoma 91.9% | SK-MEL-28 melanoma 77.8%
active: SK-MEL-5 melanoma -25.6%

CC(=O)CC(c1ccc([N+](=O)[O-])cc1)c1c(O)c2ccccc2oc1=O (stereo not given)
inactive: HCT-15 colon 110% | HT29 colon 106% | SNB-75 CNS 81.7% | SNB-19 CNS 109% | U251 CNS 104% | PC-3 prostate 92% | SK-MEL-5 melanoma 91.9% | UACC-62 melanoma 100% | LOX IMVI melanoma 101% | SK-MEL-28 melanoma 113%

COc1cc2c(c(OC)c1O)C(=O)C(OC)C(c1ccc(O)c(O)c1)O2 (stereo not given)
active: HCT-15 colon 3.6% | SNB-75 CNS -8.14% | PC-3 prostate -22.3% | SK-MEL-5 melanoma -23.6%
inactive: HT29 colon 46.8% | SNB-19 CNS 21% | U251 CNS 15.4% | UACC-62 melanoma 29.3% | LOX IMVI melanoma 12.9% | SK-MEL-28 melanoma 56.2%

O=C1/C(=C/N2N=C(c3ccc(Cl)cc3)CC2c2ccccc2O)SC(=S)N1c1cccc(C(F)(F)F)c1 (stereo not given)
inactive: HCT-15 colon 43.5% | HT29 colon 37.6% | SNB-75 CNS 38.4% | SNB-19 CNS 71% | U251 CNS 45.1% | PC-3 prostate 23.6% | SK-MEL-5 melanoma 79.7% | UACC-62 melanoma 52.3% | LOX IMVI melanoma 48.3% | SK-MEL-28 melanoma 73.9%

CC(SC(C)C(=O)N/N=C/c1cccc(Cl)c1)C(=O)N/N=C\c1cccc(Cl)c1 (stereo not given)
inactive: HCT-15 colon 86.5% | HT29 colon 79% | SNB-75 CNS 83.7% | SNB-19 CNS 89.5% | U251 CNS 48.2% | PC-3 prostate 53.5% | SK-MEL-5 melanoma 98.2% | UACC-62 melanoma 92.1% | SK-MEL-28 melanoma 117%
active: LOX IMVI melanoma 7.06%

CCCCCCCCN(CCCCCCCC)C(=O)CCl
active: LOX IMVI melanoma -63.3%
inactive: HCT-15 colon 96.1% | HT29 colon 114% | SNB-75 CNS 95.4% | SNB-19 CNS 97.5% | U251 CNS 101% | PC-3 prostate 85.6% | SK-MEL-5 melanoma 88.6% | UACC-62 melanoma 82.9% | SK-MEL-28 melanoma 110%
